The source made the active and inactive calls. Rule for the calls: active = hit-call score of the fitted dose curve at least 0.9, where 1 is the maximum; inactive = score below 0.9.
Experiment: CCTE_Shafer_MEA_acute_cross_correlation_HWHM: CCTE's Neural Acute Assay for Cross Correlation at Half Width at Half Maximum, Shafer Lab (AID 2284026)
Protocol: CCTE_Shafer_MEA_acute assay is conducted using Axion Biosystems 48 well microelectrode array (MEA) plates and Maestro recording system. Each well of the MEA plate contains a grid of 16 microelectrodes embedded in the culture surface. Electrically active cells, such as neurons, can be cultured over the electrodes, and electrical activity in these cells can be recorded extracellularly. The spontaneous firing of neurons is captured from each electrode on a microsecond timescale providing both temporally and spatially precise data. […] The CCTE_Shafer_MEA_acute assay uses primary cultures of rat cortical neurons. As these cultures mature over time, neural networks develop functional activity and form cohesive networks in which electrical activity can be highly coordinated. Baseline 40-minute recordings are made on days post-plating 13 or 15, followed by a secondary 40-minute recording after chemical exposure.CCTE_Shafer_MEA_acute_cross_correlation_HWHM is a component of the CCTE_Shafer_MEA_acute assay. It measures the distance along the x-axis (phase lag) from the left half maximum height to the center of the cross-correlogram of action potential firing during a recording in a microelectrode array (MEA) using Axion Biosystems Maestro 768 channel amplifier with the AxIS adaptive spike detector. Smaller values indicate a narrower correlogram (greater synchrony). The recordings before and after chemical treatment are used to calculate a percent change in the half width at half maximum of the cross-correlogram in each well.Data from the assay component CCTE_Shafer_MEA_acute_cross_correlation_HWHM was analyzed into 1 assay endpoint. This assay endpoint, CCTE_Shafer_MEA_acute_cross_correlation_HWHM, was analyzed in the negative analysis fitting direction relative to DMSO as the negative control and baseline of activity. Using a type of functional reporter, gain or loss-of-signal activity can be used to understand electrical activity.
Spontaneous activity in the cortical cultures was recorded using an Axion Biosystems Maestro 768 channel amplifier and Axion Integrated Studios (AxIS) v1.8 (or later) software. The amplifier recorded from all channels simultaneously (gain = 1200 x; sampling rate = 12.5 kHz/channel): raw signals were filtered with a Butterworth band-pass filter (300-5000 Hz), which filters out slower local field potentials leaving only fast potentials, i.e., "spikes", arising from extracellular currents associated with action potentials (Pine 2006; Wheeler and Nam 2011). On-line spike detection of filtered signals was conducted with the AxIS adaptive spike detector, using a threshold of 8x the root mean squared (rms) noise on each channel. Any electrodes with rms noise levels greater than 5 uV were grounded (e.g., no data were recorded). Once grounded, an electrode was grounded for the duration of the experiment. All recordings were conducted at 37 C. Wells were deemed usable if on the day of the exposure >/= 10 electrodes were active (defined as >/= 5 spikes/min). On DIV 13 or 15, a minimum of three wells from one cortical culture preparation were treated with each compound (0.03-40 uM). Prior to recording baseline activity, each mwMEA plate was placed in the Maestro at 37 C and allowed to sit for 20 min while firing rates stabilized. Baseline activity (40 min) was recorded before the addition of each compound. An additional 40 min of spontaneous activity was recorded in the presence of each compound. Changes in network parameters relative to baseline were assessed following compound treatment.

| Structure (SMILES) | outcome | AC50 |
| --- | --- | --- |
| CCN(Cc1cccc(S(=O)(=O)O)c1)c1ccc(C(=C2C=CC(=[N+](CC)Cc3cccc(S(=O)(=O)O)c3)C=C2)c2ccccc2S(=O)(=O)[O-])cc1 | inactive |  |
| COc1cc(C(=O)NC2CCN(C)CC2)ccc1Nc1ncc2c(n1)N(C1CCCC1)CC(F)(F)C(=O)N2C |  | 30.1 µM (active) |
| CCCCCCCCOC(=O)c1cc(O)c(O)c(O)c1 |  | 8.04 µM (active) |
| CN1C(=O)CC[C@H]1c1cccnc1 | inactive |  |
| CC/C(=C(/CC)c1ccc(O)cc1)c1ccc(O)cc1 |  | 20 µM (active) |
| CC(C)(C)c1cc(/C=C2\SC(N)=NC2=O)cc(C(C)(C)C)c1O | inactive |  |
| CC1=CC(=O)/C(=C(/C)O)C(=O)O1 | inactive |  |
| OC12N=C(c3ccccc3)SC1Cc1cc(Cl)ccc12 (stereo not given) |  | 31.3 µM (active) |
| Cc1cn([C@H]2C[C@H](N=[N+]=[N-])[C@@H](CO)O2)c(=O)[nH]c1=O | inactive |  |
| CN(C)c1ccc(C(=C2C=CC(=[N+](C)C)C=C2)c2ccc(N(C)C)cc2)cc1 |  | 2.13 µM (active) |
| CCCCOC(=O)c1ccc(O)cc1 | inactive |  |
| COc1cccc([C@H](O)C2CCN(CCc3ccc(F)cc3)CC2)c1OC |  | 10.2 µM (active) |
| NCc1cccc(C2CCN(C(=O)c3ccc(C#Cc4ccccc4F)o3)CC2)c1 |  | 34.9 µM (active) |
| CN(C[C@@H](CC[N+]12CCC(C3CCCCC3)(CC1)CC2)c1ccc(Cl)c(Cl)c1)C(=O)c1cc(C(F)(F)F)cc(C(F)(F)F)c1 |  | 8 µM (active) |
| C[C@]12CC[C@@H]3c4ccc(O)cc4CC[C@H]3[C@@H]1CC[C@H]2O | inactive |  |
| CC(=O)N1CCN(c2ccc(OC[C@H]3CO[C@](Cn4ccnc4)(c4ccc(Cl)cc4Cl)O3)cc2)CC1 |  | 33.1 µM (active) |
| O=c1[nH]sc2ccccc12 |  | 32.6 µM (active) |
| c1ccc2n[nH]nc2c1 | inactive |  |
| CCCCCCCCCCCCO |  | 28.8 µM (active) |
| Cc1c2ccccc2c(C)c2c1ccc1ccccc12 |  | 26.3 µM (active) |
| O=C(O)c1ccccc1-n1cc(C(=O)O)c(=O)c2cc(Nc3c(F)cc(F)cc3Cl)c(Cl)cc21 | inactive |  |
| CCN(CC)C(=O)c1cc(S(=O)(=O)Cc2ccccc2)c(N2CCC(c3ccccc3)CC2)cc1N(CC)CCN(C)C |  | 11 µM (active) |
| NC(=O)c1nc(-c2cccc(-c3cc(F)ccc3OCC(F)(F)C(F)(F)F)c2)n[nH]1 |  | 8.29 µM (active) |
| Cc1cc2c(cc1C(F)(F)F)N(C(=O)Nc1ccc(Oc3cccnc3C)nc1)CC2 | inactive |  |
| Clc1ccccc1C(c1ccccc1)(c1ccccc1)n1ccnc1 |  | 9.09 µM (active) |
| CC(O)CC(C)(C)O (stereo not given) | inactive |  |
| O=C1O[C@H]([C@@H](O)CO)C(O)=C1O | inactive |  |
| CN(C)C(=O)C1(N2CCCCC2)CCN(CC[C@@]2(c3ccc(Cl)c(Cl)c3)CN(C(=O)c3ccccc3)CCO2)CC1 |  | 22.1 µM (active) |
| CC[C@@H]1C[C@H](N(Cc2cc(C(F)(F)F)cc(C(F)(F)F)c2)C(C)=O)c2cc(C(F)(F)F)ccc2N1C(=O)OC(C)C | inactive |  |
| CC(C)(c1cc(Br)c(O)c(Br)c1)c1cc(Br)c(O)c(Br)c1 | inactive |  |

Source: PubChem BioAssay (EPA / NIEHS)
